# Results as given in paper PMC8384837, “Expanding the binding specificity for RNA recognition by a PUF domain”.
# Columns and labels:
# Experiment in all cases: yeast three-hybrid, YBZ-1, SC-Leu-His + 0.5 mM 3-AT, 4 days
# Conditions in all cases: tags: N-Gal4 AD-HA kept; label: inside an RPR1-promoter hybrid RNA with tandem MS2 sites; ssRNA
# PUM1 PUF domain R7-VSR = PUM1 PUF domain R7-VSR (Homo sapiens, UniProt Q14671 828-1176, S1079V;N1080S;E1083R)
# Summary of the method: (§1)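 Repeat regions from input (SC-Leu) and selection (SC-Leu-His + 0.5 mM 3-AT) plates were PCR-amplified and Illumina-sequenced after four days of growth. The cells were strain YBZ-1 with a LexA–MS2 coat fusion and a HIS3 reporter, co-expressing Pumilio-1 PUF domain libraries and matching RNA elements from a centromeric plasmid. The interaction score is the log change in variant frequency from input to selection, taken in log2 with a pseudocount of 1 for absent variants.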
# PUM1 PUF domain R6-VWV = molecular target: T1, PUM1 PUF domain R6-VWV (Homo sapiens, UniProt Q14671 828-1176, N1043V;Y1044W;Q1047V)
# T1 sequence: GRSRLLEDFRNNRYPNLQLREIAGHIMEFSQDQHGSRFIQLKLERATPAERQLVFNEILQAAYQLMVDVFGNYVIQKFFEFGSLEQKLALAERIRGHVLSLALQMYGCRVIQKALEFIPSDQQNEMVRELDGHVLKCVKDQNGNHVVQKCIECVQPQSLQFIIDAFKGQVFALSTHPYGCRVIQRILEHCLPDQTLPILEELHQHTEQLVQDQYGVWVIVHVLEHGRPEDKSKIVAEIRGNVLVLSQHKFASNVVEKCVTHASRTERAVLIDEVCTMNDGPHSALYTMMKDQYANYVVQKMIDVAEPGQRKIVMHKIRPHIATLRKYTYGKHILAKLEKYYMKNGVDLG
# Summary of the method: as §1
# PUM1 PUF domain R4-GPR = PUM1 PUF domain R4-GPR (Homo sapiens, UniProt Q14671 828-1176, N971G;H972P;Q975R)
# Summary of the method: as §1
# PUM1 PUF domain R4-PHG = PUM1 PUF domain R4-PHG (Homo sapiens, UniProt Q14671 828-1176, N971P;Q975G)
# Summary of the method: as §1
# PUM1 PUF domain R4-NQQ = PUM1 PUF domain R4-NQQ (Homo sapiens, UniProt Q14671 828-1176, H972Q)
# Summary of the method: as §1
# PUM1 PUF domain R3-LSG = PUM1 PUF domain R3-LSG (Homo sapiens, UniProt Q14671 828-1176, C935L;R936S;Q939G)
# Summary of the method: as §1
# PUM1 PUF domain R3-LST = PUM1 PUF domain R3-LST (Homo sapiens, UniProt Q14671 828-1176, C935L;R936S;Q939T)
# Summary of the method: as §1
# PUM1 PUF domain R3-SPT = PUM1 PUF domain R3-SPT (Homo sapiens, UniProt Q14671 828-1176, C935S;R936P;Q939T)
# Summary of the method: as §1
# PUM1 PUF domain R4-DFG = PUM1 PUF domain R4-DFG (Homo sapiens, UniProt Q14671 828-1176, N971D;H972F;Q975G)
# Summary of the method: as §1
# PUM1 PUF domain R8-PWQ = PUM1 PUF domain R8-PWQ (Homo sapiens, UniProt Q14671 828-1176, N1122P;Y1123W)
# Summary of the method: as §1
# Sequence of PUM1 PUF domain R4-PHG (Q14671 828-1176 N971P/Q975G): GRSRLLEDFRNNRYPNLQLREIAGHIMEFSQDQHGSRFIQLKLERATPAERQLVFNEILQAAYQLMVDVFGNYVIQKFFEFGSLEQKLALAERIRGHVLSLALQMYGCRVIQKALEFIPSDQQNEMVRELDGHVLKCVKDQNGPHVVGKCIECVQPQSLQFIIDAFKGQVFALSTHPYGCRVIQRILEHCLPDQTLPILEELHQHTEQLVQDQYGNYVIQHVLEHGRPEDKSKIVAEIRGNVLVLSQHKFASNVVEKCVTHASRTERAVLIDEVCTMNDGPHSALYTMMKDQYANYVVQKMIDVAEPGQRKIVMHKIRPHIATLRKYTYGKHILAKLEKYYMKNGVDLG
# Sequence of PUM1 PUF domain R3-LST (Q14671 828-1176 C935L/R936S/Q939T): as the sequence (Q14671 828-1176 N971P/Q975G) above, with C108L, R109S, Q112T, P144N, G148Q counted along it
# Sequence of PUM1 PUF domain R3-LSG (Q14671 828-1176 C935L/R936S/Q939G): as the sequence (Q14671 828-1176 N971P/Q975G) above, with C108L, R109S, Q112G, P144N, G148Q counted along it
sequence,measurement,setting,value
GGCUAGAACUAGUGGAUCCCCCGGCGCCCGGCGGCUCGAGCCCGGGUAAGUUUAAAUAGUCUGCAUGCCGCCGGGCGCCAUGCCUGCAGGUCGACUCUAGAAAACAUG,binding signal,PUM1 PUF domain R7-VSR,3.33 log2 enrichment (interaction score)
GGCUAGAACUAGUGGAUCCCCCGGCGCCCGGCGGCUCGAGCCCGGGUAAGUGAAAAUAGUCUGCAUGCCGCCGGGCGCCAUGCCUGCAGGUCGACUCUAGAAAACAUG,binding signal,PUM1 PUF domain R6-VWV,4.54 log2 enrichment (interaction score)
GGCUAGAACUAGUGGAUCCCCCGGCGCCCGGCGGCUCGAGCCCGGGUAAGUGUAUAUAGUCUGCAUGCCGCCGGGCGCCAUGCCUGCAGGUCGACUCUAGAAAACAUG,binding signal,PUM1 PUF domain R4-GPR,0.87 log2 enrichment (interaction score)
same,binding signal,PUM1 PUF domain R4-PHG,4.99 log2 enrichment (interaction score)
same,binding signal,PUM1 PUF domain R4-NQQ,2.71 log2 enrichment (interaction score)
GGCUAGAACUAGUGGAUCCCCCGGCGCCCGGCGGCUCGAGCCCGGGUAAGUGUAAGUAGUCUGCAUGCCGCCGGGCGCCAUGCCUGCAGGUCGACUCUAGAAAACAUG,binding signal,PUM1 PUF domain R3-LSG,2.82 log2 enrichment (interaction score)
same,binding signal,PUM1 PUF domain R3-LST,3.44 log2 enrichment (interaction score)
GGCUAGAACUAGUGGAUCCCCCGGCGCCCGGCGGCUCGAGCCCGGGUAAGUGUAAUUAGUCUGCAUGCCGCCGGGCGCCAUGCCUGCAGGUCGACUCUAGAAAACAUG,binding signal,PUM1 PUF domain R3-LSG,1.48 log2 enrichment (interaction score)
same,binding signal,PUM1 PUF domain R3-SPT,1.18 log2 enrichment (interaction score)
same,binding signal,PUM1 PUF domain R3-LST,2.71 log2 enrichment (interaction score)
GGCUAGAACUAGUGGAUCCCCCGGCGCCCGGCGGCUCGAGCCCGGGUAAGUGUACAUAGUCUGCAUGCCGCCGGGCGCCAUGCCUGCAGGUCGACUCUAGAAAACAUG,binding signal,PUM1 PUF domain R4-GPR,2.58 log2 enrichment (interaction score)
same,binding signal,PUM1 PUF domain R4-PHG,4.15 log2 enrichment (interaction score)
same,binding signal,PUM1 PUF domain R4-DFG,2.96 log2 enrichment (interaction score)
GGCUAGAACUAGUGGAUCCCCCGGCGCCCGGCGGCUCGAGCCCGGGUAAGUGUAAAUAGUCUGCAUGCCGCCGGGCGCCAUGCCUGCAGGUCGACUCUAGAAAACAUG,binding signal,PUM1 PUF domain R8-PWQ,3.79 log2 enrichment (interaction score)
same,binding signal,PUM1 PUF domain R4-PHG,4.7 log2 enrichment (interaction score)
same,binding signal,PUM1 PUF domain R6-VWV,1.13 log2 enrichment (interaction score)
same,binding signal,PUM1 PUF domain R4-DFG,5.83 log2 enrichment (interaction score)
same,binding signal,PUM1 PUF domain R3-SPT,2.13 log2 enrichment (interaction score)
